The full list was thinned out, with hits kept by preference.
hDAT+cocaine = changed hDAT dopamine uptake under cocaine IC80, either direction, primary screen, cocaine antagonist project, cell-based, LLC-PK1 hDAT, [14C]-dopamine uptake, MLSMR. B-score at 10 µM. 110,000 compounds, 1.3% hits. LLC-PK1 hDAT cells, [14C]-dopamine uptake with cocaine IC80; actives deviate in either direction. AID 449768, 2010. Sodium-dependent dopamine transporter (Homo sapiens), Q01959;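 active = Z score or B-score, a plate-position-corrected score, falls beyond the plate's 99.7% confidence bounds, in either direction; inactive = both scores lie inside the 99.7% bounds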;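 also: scored against the spread of the other compound wells on the same plate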
BAP1 inh = inhibitors of BAP1 deubiquitinase, primary screen, biochemical, Ub-AMC fluorescence, kinetic; 72,000 compounds, 0.48% hits; Ubiquitin carboxyl-terminal hydrolase BAP1 (Homo sapiens), Q92560; recombinant BAP1, Ub-AMC hydrolysis fluorescence kinetic; active compounds read low; calls only at 20 µM;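 active = activity remaining at or below 50% of control, provided the compound also passes the data quality filters; inactive = the rest, including low values that fail the filters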;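 also: 100% = DMSO wells rate and 0% = substrate alone blank rate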
Target sequence (Q92560 whole entry, looked up): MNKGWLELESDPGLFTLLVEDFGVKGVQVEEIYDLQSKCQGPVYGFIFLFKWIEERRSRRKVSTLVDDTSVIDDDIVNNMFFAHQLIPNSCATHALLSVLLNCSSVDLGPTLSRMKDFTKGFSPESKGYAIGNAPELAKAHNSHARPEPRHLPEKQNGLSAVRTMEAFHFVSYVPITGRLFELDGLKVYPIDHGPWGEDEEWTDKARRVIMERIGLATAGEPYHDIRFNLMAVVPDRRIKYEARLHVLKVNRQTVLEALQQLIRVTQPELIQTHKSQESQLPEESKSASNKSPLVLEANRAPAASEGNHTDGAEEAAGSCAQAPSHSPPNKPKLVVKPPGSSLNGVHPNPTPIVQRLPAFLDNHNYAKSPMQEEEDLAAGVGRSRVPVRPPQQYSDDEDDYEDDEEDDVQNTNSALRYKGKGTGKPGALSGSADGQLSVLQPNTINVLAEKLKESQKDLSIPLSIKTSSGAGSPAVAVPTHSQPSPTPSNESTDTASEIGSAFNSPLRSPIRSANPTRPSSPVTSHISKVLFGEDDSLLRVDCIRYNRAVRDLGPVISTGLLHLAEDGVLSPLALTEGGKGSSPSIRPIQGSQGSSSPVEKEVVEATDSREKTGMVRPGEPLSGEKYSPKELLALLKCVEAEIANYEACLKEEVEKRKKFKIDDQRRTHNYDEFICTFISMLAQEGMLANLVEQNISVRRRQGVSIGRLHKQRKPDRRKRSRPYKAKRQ
D1 allo mod = D1 CRE-luciferase signal change, two-sided – cell-based, HEK293 D1, dopamine EC30, D1 allosteric modulator project, primary screen; D(1A) dopamine receptor (Homo sapiens), P21728; dopamine EC30 potentiation; actives deviate in either direction; 58,000 compounds, 5.9% hits; B-score at 10 µM;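 active = luminescence count or its row- and column-corrected plate score outside the 99.7% band of the plate's sample wells, on either side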
D1 PAM confirm = D1 receptor positive allosteric modulators, retest, confirmation, cell-based, HEK293 D1, CRE-luciferase, duplicate; shares compounds with D1 allo mod; dopamine EC30 potentiation; active compounds read high; luminescence at 10 µM; 2,200 compounds, 88% hits; AID 642, 2007;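 active = luminescence in either of two replicates above the same-plate mean plus 3 SD of the low-dose dopamine control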
D1 no dopamine = D1 receptor agonism without dopamine, confirmation, mechanism study for D1 allosteric modulator project, cell-based, HEK293 D1, CRE-luciferase, secondary assay 1; 1,900 compounds, 0.8% hits; luminescence at 10 µM; shares compounds with D1 allo mod; luminescence, no dopamine; active compounds read high; in the data active = luminescence above about 3900
Isoprot counter = counter-screen for D1 modulators: isoproterenol response in HEK293 cells | HEK293 D1 CRE-luciferase, isoproterenol EC30 counter-screen; active compounds read high | luminescence at 10 µM | shares compounds with D1 allo mod | 2,200 compounds, 63% hits;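 active = luminescence in either replicate above plate mean of wells with a partly effective reference agonist dose plus 3 SD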;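 also: isoproterenol raises cAMP through native beta-adrenoceptor Gs so signal bypasses D1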
* = called active by the depositor.

What do the screens show for `COCCCNC(=O)CCn1c(=O)c2ccccc2n(CC(=O)Nc2c(C)cccc2C)c1=O`?
hDAT+cocaine: -0.712; BAP1 inh: inactive

Results for O=S(=O)(Nc1ccc2c(c1)OCCO2)c1ccc2c(c1)OCCO2 ?
BAP1 inh: inactive

How did COc1ccc(OC)c(C2=NOC(C(=O)Nc3ccccc3SC)C2)c1 (centres undefined) do in these assays?
hDAT+cocaine: -1.45

What do the screens show for `CC(C)n1c(SCC(=O)Nc2ccc3c(c2)OCO3)nc2c1c(=O)n(C)c(=O)n2C`?
hDAT+cocaine: -0.166; BAP1 inh: inactive; D1 allo mod: 9.12*; D1 PAM confirm: 7904*; D1 no dopamine: 1376; Isoprot counter: 3648*

Results for CCOc1ccc(-c2nc(-c3ccc(OC)c(OC)c3)no2)cc1OCC ?
hDAT+cocaine: 1.22; BAP1 inh: inactive; D1 allo mod: -0.397

Results for C=CCn1c(=N)n(CCO)c2ccccc21 ?
BAP1 inh: inactive

Results for Nc1nc(SCC(=O)OCc2ccccc2)[nH]c(=O)c1NC(=O)c1ccco1 ?
hDAT+cocaine: 0.677; BAP1 inh: inactive; D1 allo mod: 3.19*; D1 PAM confirm: 6284*; D1 no dopamine: 1856; Isoprot counter: 2640

How did COc1ccc(-n2nnnc2SCC(N)=O)cc1 do in these assays?
hDAT+cocaine: -1.46; BAP1 inh: inactive; D1 allo mod: -0.0902

Results for O=c1c2ccccc2nc(SCc2cccc(F)c2)n1Cc1ccco1 ?
hDAT+cocaine: 1.26; BAP1 inh: inactive; D1 allo mod: 5.16*; D1 PAM confirm: 10716*; D1 no dopamine: 1512; Isoprot counter: 2960

How did CCOc1ccccc1NC(=O)COc1cc(C)ccc1C(C)(C)C do in these assays?
BAP1 inh: inactive

How did COC(=O)c1ccc(Cn2nnc3c(sc4nc(N5CCOCC5)c5c(c43)CCCC5)c2=O)o1 do in these assays?
BAP1 inh: inactive

How did CCOc1ccc(C(=O)N2CCc3cc(OC)c(OC)cc3C2)cc1OCC do in these assays?
hDAT+cocaine: 0.516; BAP1 inh: inactive; D1 allo mod: 4.62*; D1 PAM confirm: 15188*; D1 no dopamine: 1788; Isoprot counter: 4380*

What do the screens show for `COC(=O)c1cn(CC(=O)N2CCCCCC2)c2ccccc12`?
hDAT+cocaine: 0.0386; BAP1 inh: inactive

How did O=C(Nc1ccccc1-c1ccccc1)c1cnccn1 do in these assays?
hDAT+cocaine: -0.701; BAP1 inh: inactive; D1 allo mod: 5.21*; D1 PAM confirm: 9324*; D1 no dopamine: 1564; Isoprot counter: 2964*

What do the screens show for `CC1=C(C(=O)OC2CCC(C)CC2)C(c2ccc([N+](=O)[O-])cc2)NC(=O)N1` (centres undefined)?
BAP1 inh: inactive

How did COc1ccc2c(c1)C(=O)N(c1ccccc1OC)C(=O)C2(C)C do in these assays?
hDAT+cocaine: -0.59; BAP1 inh: inactive; D1 allo mod: 6.89*; D1 PAM confirm: 11528*; D1 no dopamine: 1476; Isoprot counter: 3236

Results for COCC(=O)Nc1nnc(Cc2ccc(OC)c(OC)c2)s1 ?
hDAT+cocaine: 0.0097; BAP1 inh: inactive; D1 allo mod: 9.76*; D1 PAM confirm: 19508*; D1 no dopamine: 1696; Isoprot counter: 3784*

Results for CCOc1ccc(NC(=NS(=O)(=O)c2ccc(Cl)cc2)c2ccccc2)cc1 ?
BAP1 inh: inactive
